In experiment [1] the test system is Plasmodium falciparum Sir2 (PF13_0152, Sir2A). Briefly: Plasmodium falciparum Sir2A binding compounds – biochemical, small-molecule microarray, 635 nm fluorescence, primary screen (AID 1098).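 Note: score merges spot fluorescence intensity with its signal-to-noise ratio.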 The following applies: fluorescence 635 nm, higher = more signal.
Experiment [2] is described as follows: probe aDKK1 binding to arrayed compounds – biochemical, biotinylated probe, 635/667 nm fluorescence, primary screen (AID 1099).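 Note: score merges 667nm spot fluorescence with signal to noise across triplicate slides.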 The following applies: small-molecule microarray, higher = more signal.
The nature of experiment [3]: probe aCHRDL2 binding to arrayed compounds – biochemical, biotinylated probe, 635/667 nm fluorescence, primary screen (AID 1100). Conditions: small-molecule microarray, higher = more signal.
The nature of experiment [4]: change in splice reporter luminescence, either direction, cell-based, HEK293, spliceosome inhibition project, primary screen (AID 1101).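 Note: HEK293 cells carrying a splicing-competent luciferase reporter gene; test concentration not given here.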 Conditions: HEK293 splicing luciferase reporter, 24 h, higher = more signal, called active from +8 up or from −8 down. For orientation: In a reporter assay the amount or activity of a reporter protein is the signal.
Experiment [5] deals with Fibroblast growth factor 10 (Homo sapiens) (UniProt O15520). Briefly: compounds binding fibroblast growth factor 10 – biochemical, small-molecule microarray, 635 nm fluorescence, primary screen (AID 1102). Conditions: FGF10 binding, fluorescence 635 nm, higher = more signal.
Sequence of Fibroblast growth factor 10 (Homo sapiens) (O15520 whole entry, looked up): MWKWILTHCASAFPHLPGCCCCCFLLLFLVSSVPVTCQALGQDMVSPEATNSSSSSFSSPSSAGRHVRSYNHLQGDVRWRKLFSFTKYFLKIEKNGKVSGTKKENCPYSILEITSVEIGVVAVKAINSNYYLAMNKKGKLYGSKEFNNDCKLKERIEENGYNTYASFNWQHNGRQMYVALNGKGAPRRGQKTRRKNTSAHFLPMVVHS
Experiment [6] relates to glycogen synthase kinase-3 (GSK3A per assay name; protocol says GSK3B). The experiment is described as follows: compounds binding glycogen synthase kinase-3 – biochemical, small-molecule microarray, 635 nm fluorescence, GSK3A, primary screen (AID 1103). Note: the record names both GSK3A and GSK3B. The following applies: fluorescence 635 nm, higher = more signal.
The target of experiment [7] is Epidermal growth factor receptor (Homo sapiens) (UniProt P00533). The experiment is described as follows: compounds binding epidermal growth factor receptor – biochemical, small-molecule microarray, 635 nm fluorescence, primary screen (AID 1104).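 Note: score merges 667 nm emission intensity with spot signal to noise over triplicate slides.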 Conditions: EGFR binding, higher = more signal.
Sequence of Epidermal growth factor receptor (Homo sapiens) (P00533 whole entry, looked up): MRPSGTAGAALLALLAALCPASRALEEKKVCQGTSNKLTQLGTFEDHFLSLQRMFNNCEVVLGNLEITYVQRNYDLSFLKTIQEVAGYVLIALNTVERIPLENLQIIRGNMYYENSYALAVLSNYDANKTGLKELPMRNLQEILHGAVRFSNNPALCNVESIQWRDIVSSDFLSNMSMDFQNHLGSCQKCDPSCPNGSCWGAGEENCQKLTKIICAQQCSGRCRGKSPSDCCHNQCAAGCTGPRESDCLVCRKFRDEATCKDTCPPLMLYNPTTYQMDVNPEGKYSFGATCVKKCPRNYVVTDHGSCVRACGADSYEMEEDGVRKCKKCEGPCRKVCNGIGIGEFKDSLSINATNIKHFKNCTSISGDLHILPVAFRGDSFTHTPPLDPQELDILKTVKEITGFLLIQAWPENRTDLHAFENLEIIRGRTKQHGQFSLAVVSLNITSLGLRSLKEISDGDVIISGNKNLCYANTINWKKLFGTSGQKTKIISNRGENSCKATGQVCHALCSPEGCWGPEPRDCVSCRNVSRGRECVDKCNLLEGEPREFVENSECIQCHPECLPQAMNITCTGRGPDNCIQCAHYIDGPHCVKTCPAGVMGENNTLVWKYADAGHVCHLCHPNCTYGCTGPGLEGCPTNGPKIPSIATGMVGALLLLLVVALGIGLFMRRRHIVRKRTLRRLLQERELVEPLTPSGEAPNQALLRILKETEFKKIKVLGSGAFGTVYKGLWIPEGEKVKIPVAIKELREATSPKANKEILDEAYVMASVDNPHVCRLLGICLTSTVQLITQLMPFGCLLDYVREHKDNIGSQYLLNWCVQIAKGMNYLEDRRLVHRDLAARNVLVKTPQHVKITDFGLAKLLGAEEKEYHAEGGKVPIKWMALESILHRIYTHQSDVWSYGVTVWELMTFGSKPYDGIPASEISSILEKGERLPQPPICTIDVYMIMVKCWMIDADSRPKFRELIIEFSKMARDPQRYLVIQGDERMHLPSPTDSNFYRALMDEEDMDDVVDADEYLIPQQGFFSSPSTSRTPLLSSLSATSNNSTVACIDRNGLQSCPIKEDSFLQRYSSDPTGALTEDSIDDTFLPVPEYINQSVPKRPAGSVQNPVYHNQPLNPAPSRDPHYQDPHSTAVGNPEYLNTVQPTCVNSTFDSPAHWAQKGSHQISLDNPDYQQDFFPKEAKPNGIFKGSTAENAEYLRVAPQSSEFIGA
The target in experiment [8] is Follistatin-related protein 3 (Homo sapiens) (UniProt O95633). The experiment is described as follows: compounds binding follistatin-related protein 3 – biochemical, small-molecule microarray, 635 nm fluorescence, primary screen (AID 1105).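 Note: score merges emission near 667 nm and signal to noise per printed spot across three slides.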 The following applies: FSTL3 binding, higher = more signal.
Sequence of Follistatin-related protein 3 (Homo sapiens) (O95633 whole entry, looked up): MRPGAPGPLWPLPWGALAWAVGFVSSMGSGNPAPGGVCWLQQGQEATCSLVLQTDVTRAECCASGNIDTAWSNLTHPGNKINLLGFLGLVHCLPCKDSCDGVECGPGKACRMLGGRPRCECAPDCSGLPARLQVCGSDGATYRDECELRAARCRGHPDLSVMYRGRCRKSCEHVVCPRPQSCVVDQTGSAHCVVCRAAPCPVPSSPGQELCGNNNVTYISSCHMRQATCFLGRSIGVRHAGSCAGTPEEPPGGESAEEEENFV
The target of experiment [9] is Dickkopf-related protein 1 (Homo sapiens) (UniProt O94907). The experiment is described as follows: small molecules binding DKK1 protein – biochemical, small-molecule microarray, 635 nm fluorescence scan, primary screen (AID 1106).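 Note: score merges emission near 667 nm with signal to noise over three replicate slides.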 The following applies: higher = more signal.
Sequence of Dickkopf-related protein 1 (Homo sapiens) (O94907 whole entry, looked up): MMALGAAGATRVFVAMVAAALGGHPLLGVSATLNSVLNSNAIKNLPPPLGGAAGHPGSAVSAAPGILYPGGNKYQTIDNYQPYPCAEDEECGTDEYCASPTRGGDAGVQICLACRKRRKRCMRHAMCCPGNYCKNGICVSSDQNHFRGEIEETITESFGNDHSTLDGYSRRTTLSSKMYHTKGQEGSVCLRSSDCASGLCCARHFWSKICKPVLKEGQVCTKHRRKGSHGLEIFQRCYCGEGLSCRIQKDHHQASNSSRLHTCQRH
Experiment [10] deals with Inhibin beta A chain (activin A). Briefly: small molecules binding activin A – biochemical, small-molecule microarray, 635 nm fluorescence scan, primary screen (AID 1107).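 Note: mouse activin A protein probed at 4.33 µg/mL on printed slides; score merges bound-protein fluorescence near 667 nm with spot signal-to-noise.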 The following applies: INHBA, higher = more signal.
The subject of experiment [11] is Human papillomavirus type 1a protein E7 (residues 44-93). Briefly: small molecules binding HPV E7 44-93 – biochemical, small-molecule microarray, residues 44-93, 635 nm fluorescence, primary screen (AID 1108).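 Note: E7 fragment applied at 1 µg/mL in TBST for 1 h at 4 C; score combines spot fluorescence with its signal to noise ratio.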 Conditions: fluorescence 635 nm, higher = more signal.
Experiment [12] in a line: hepatitis C replication reporter changes, two-sided – Huh7 cells, luciferase reporter, HCV replication inhibitor project, primary screen (AID 1109).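 Note: huh7 hepatoma cells harbouring a luciferase neomycin HCV replicon reporter; luciferase luminescence as measure of HCV replicon replication; test concentration not given here.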 The following applies: Huh7 HCV replicon luciferase reporter, 48 h; higher = more signal.
In experiment [13] the target is Left-right determination factor 2 (Homo sapiens) (UniProt O00292). The experiment is described as follows: small molecules binding LEFTY2 protein – biochemical, small-molecule microarray, 635 nm fluorescence scan, primary screen (AID 1110). The following applies: higher = more signal.
Sequence of Left-right determination factor 2 (Homo sapiens) (O00292 whole entry, looked up): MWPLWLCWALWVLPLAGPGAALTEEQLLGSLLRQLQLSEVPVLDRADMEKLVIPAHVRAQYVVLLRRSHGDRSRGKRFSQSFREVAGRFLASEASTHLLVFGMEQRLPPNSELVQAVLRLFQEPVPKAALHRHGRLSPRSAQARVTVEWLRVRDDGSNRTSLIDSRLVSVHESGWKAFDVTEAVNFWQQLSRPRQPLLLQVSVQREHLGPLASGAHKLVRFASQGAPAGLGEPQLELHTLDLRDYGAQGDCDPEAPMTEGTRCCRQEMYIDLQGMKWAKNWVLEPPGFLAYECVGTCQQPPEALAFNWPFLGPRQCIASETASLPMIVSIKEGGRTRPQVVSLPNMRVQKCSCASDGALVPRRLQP
The target in experiment [14] is Calmodulin-1 (Homo sapiens) (UniProt P0DP23). The experiment is described as follows: small molecules binding calmodulin-1 with EGTA – biochemical, small-molecule microarray, Cy5-labelled CALM1, profiling panel (AID 1111).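 Note: labelled calmodulin applied in Tris saline Tween buffer holding calcium plus EGTA and DTT.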 The following applies: Cy5-CALM1 binding fluorescence, higher = more signal.
The target is the same in experiment [15]. Briefly: small molecules binding Ca-loaded calmodulin-1 – biochemical, small-molecule microarray, Cy5-labelled CALM1, plus calcium, artefact control for SMM control-protein annotation, profiling panel (AID 1112).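 Note: score merges spot fluorescence with signal to noise from triplicate slides.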 The following applies: Cy5-CALM1 binding fluorescence, higher = more signal.
The nature of experiment [16]: probe aWnt5a binding to arrayed compounds – biochemical, biotinylated probe, 635/667 nm fluorescence, primary screen (AID 1113).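 Note: score merges 667 nm fluorescence intensity with signal-to-noise per printed feature.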 Conditions: small-molecule microarray, higher = more signal.
Experiment [17] in a line: probe aShh binding to arrayed compounds – biochemical, biotinylated probe, 635/667 nm fluorescence, primary screen (AID 1114).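 Note: probe is biotin-labelled aShh protein from a stem cell growth factor screen; measures binding of labelled protein to compounds printed on the slide; score merges feature fluorescence at 667 nm with signal-to-noise.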 The following applies: small-molecule microarray, higher = more signal.
Experiment [18] is described as follows: probe aNog binding to arrayed compounds – biochemical, biotinylated probe, 635/667 nm fluorescence, primary screen (AID 1115).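 Note: probe is biotinylated aNog protein used at 0.15 µg/mL for 1 h at 4 C; z-score combines 667 nm fluorescence of each spot with its signal to noise.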 Conditions: small-molecule microarray, higher = more signal.
The target in experiment [19] is Torsin-1A-interacting protein 1 (Homo sapiens) (UniProt Q5JTV8). The experiment is described as follows: compound microarray binding of lysate hLAP1 – cell lysate, small-molecule microarray, COS7 lysate, 635/667 nm fluorescence, primary screen (AID 1116). Conditions: 635 nm fluorescence, higher = more signal.
Sequence of Torsin-1A-interacting protein 1 (Homo sapiens) (Q5JTV8 whole entry, looked up): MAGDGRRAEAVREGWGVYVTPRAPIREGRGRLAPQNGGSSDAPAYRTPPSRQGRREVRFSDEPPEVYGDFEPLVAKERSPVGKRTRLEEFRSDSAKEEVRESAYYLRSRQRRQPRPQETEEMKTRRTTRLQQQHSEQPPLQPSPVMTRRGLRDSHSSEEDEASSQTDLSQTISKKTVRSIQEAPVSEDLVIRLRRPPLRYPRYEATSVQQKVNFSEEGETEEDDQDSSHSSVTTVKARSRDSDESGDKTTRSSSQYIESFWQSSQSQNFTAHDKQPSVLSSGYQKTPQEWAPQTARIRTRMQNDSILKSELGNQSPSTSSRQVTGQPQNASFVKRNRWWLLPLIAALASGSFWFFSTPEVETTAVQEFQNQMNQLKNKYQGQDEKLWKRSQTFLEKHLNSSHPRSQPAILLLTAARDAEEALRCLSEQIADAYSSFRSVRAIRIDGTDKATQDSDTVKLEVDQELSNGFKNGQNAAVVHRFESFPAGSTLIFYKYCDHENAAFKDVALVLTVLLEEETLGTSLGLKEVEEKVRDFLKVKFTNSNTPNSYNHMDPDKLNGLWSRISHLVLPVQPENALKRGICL
Experiment [20] concerns the target Alpha-bungarotoxin (Bungarus multicinctus) (UniProt P60615). Briefly: compounds binding labelled alpha-BTX control protein – biochemical, small-molecule microarray, Alexa647 label, 635/667 nm fluorescence, artefact control for SMM control protein annotation, profiling panel (AID 1117). Conditions: alpha-BTX-A647 binding fluorescence, higher = more signal.

Active and inactive are the calls of the source.

Sequence of Alpha-bungarotoxin (Bungarus multicinctus) (P60615 whole entry, looked up): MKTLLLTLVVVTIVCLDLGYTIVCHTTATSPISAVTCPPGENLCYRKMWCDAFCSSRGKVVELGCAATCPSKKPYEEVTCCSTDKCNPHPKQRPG

In the case of `Cc1ccc(N2C(=O)c3ccccc3[C@](C)(C(=O)NC3CC3)[C@@H]2c2ccc(CO)cc2)nc1`, the composite z-score in [1] is -0.168; in experiment [2] it was 0.931; in experiment [3] it was 0.541; in experiment [5], -0.0779; in [6], -0.0639; in experiment [7], -0.0541. The composite z-score in experiment [8] is 0.44; in experiment [9] it was 0.272; in experiment [10], 1.13; in experiment [11] it was -1.22; in experiment [13], 0.129; in experiment [14], -2.49. Further, the composite z-score was -0.231 in experiment [15]; -0.0792 in experiment [16]; -0.341 in experiment [17]; 0.0265 in [18]; 1.26 in experiment [19]; 0.413 in [20]. Besides, the z-score in experiment [4] was 0.466 (inactive); in [12], 0.344.

For the compound `[N-]=[N+]=NCc1ccccc1C[C@@]1(C(=O)O)N=C(c2ccc(OCCCO)cc2)O[C@@H]1c1ccccc1`, the composite z-score was 1.31 in experiment [1]; 0.884 in experiment [2]; 1.24 in experiment [3]; -0.0995 in experiment [5]; -0.374 in experiment [6]; -0.906 in experiment [7]. In addition, the composite z-score is -0.879 in experiment [8]; -1.09 in [9]; 0.738 in [10]; 0.566 in experiment [11]; -0.404 in [13]; 2.13 in [14]. Further, the composite z-score is 1.36 in experiment [15]; -0.0799 in [16]; 0.0469 in experiment [17]; 0.767 in experiment [18]; 1.75 in experiment [19]; 1.09 in experiment [20]. Further, the z-score in experiment [4] is -0.618 (inactive); in [12] it was -0.616.

As to `C=CCC(OC(C)=O)[C@@H]1[C@@H](N(Cc2cc3ccccc3o2)C(=O)c2ccc(-c3ccccc3)cc2)c2cc(OCCCO)ccc2N1C(=O)c1ccc(-c2ccccc2)cc1` (stereo not given in full), the composite z-score is -0.149 in experiment [1]; 0.232 in [2]; 0.641 in experiment [3]; 0.0657 in experiment [5]; -0.402 in experiment [6]; -0.154 in experiment [7]. Besides, the composite z-score is 0.0956 in experiment [8]; -0.0818 in experiment [9]; 1.27 in experiment [10]; -0.292 in [11]; 0.0559 in [13]; 0.0671 in experiment [14]. For the same compound, the composite z-score in experiment [15] is 1.29; in [16], 0.0628; in experiment [17], -0.282; in experiment [18], 0.502; in [19], 0.2; in experiment [20], 0.484. The z-score in experiment [4] was -1.04 (inactive); in experiment [12], -0.366.

Consider `COc1ccc([Si](C)(C)[C@@H]2[C@@H](CC(=O)N3CCC[C@H]3CO)O[C@]3(C(=O)N(Cc4ccc(N5CCC5=O)cc4)c4ccccc43)[C@H]2C)cc1`, for which the composite z-score in experiment [1] is 1.22; in experiment [2] it was 0.123; in experiment [3], 0.0655; in experiment [5] it was 0.61; in experiment [6], 0.398; in experiment [7] it was 0.35. Further, the composite z-score came to 0.489 in experiment [8]; 0.33 in experiment [9]; 0.194 in experiment [10]; 0.196 in [11]; 0.499 in experiment [13]; 0.593 in experiment [14]. Moreover, the composite z-score is 0.343 in [15]; -0.124 in experiment [16]; 0.257 in experiment [17]; 0.241 in experiment [18]; 0.303 in [19]; 0.428 in experiment [20]. The z-score in experiment [4] was -0.473 (inactive); in experiment [12], -1.96.

`CC(C)C[C@@H]1NC(=O)[C@H]2C[C@@H](C(=O)NCCCC[N+](C)(C)C)[C@@H](c3cccc(OCCO)c3)N2C1=O`: the composite z-score in experiment [1] was 0.812; in [2], 0.0877; in experiment [3] it was -0.409; in [5], 0.756; in experiment [6], -0.285; in experiment [7], 0.0727. For the same compound, the composite z-score was 0.965 in experiment [8]; 1.23 in experiment [9]; -0.125 in experiment [10]; -1.55 in [11]; 0.673 in experiment [13]; -0.144 in experiment [14]. Also, the composite z-score in experiment [15] is 0.75; in experiment [16] it was -0.148; in experiment [17], -0.0722; in [18], 0.327; in experiment [19], 1.19; in experiment [20], -0.491. Besides, the z-score in experiment [4] was -1.02 (inactive); in experiment [12], -1.48.

As to `COc1c(C)cc(-c2cc3c(c(CCc4ccccc4)n2)[Si](C(C)C)(C(C)C)OC3)cc1C`, the composite z-score is -0.615 in experiment [1]; 0.335 in experiment [2]; 0.156 in [3]; 0.513 in [5]; 0.723 in experiment [6]; 0.927 in experiment [7]. Besides, the composite z-score was 0.567 in experiment [8]; 0.162 in experiment [9]; 0.474 in experiment [10]; 0.804 in [11]; 0.474 in experiment [13]; -0.354 in experiment [14]. For the same compound, the composite z-score in experiment [15] is -0.381; in experiment [16], -0.152; in experiment [17], -0.131; in [18], 0.162; in [19], 0.0693; in experiment [20], -0.382. Further, the results for the z-score in experiment [4] and in [12] were -1.28 (inactive) and 0.336, respectively.

For the origin of these results see PubChem BioAssay.
